In PubChem BioAssay (EPA / NIEHS):
The source made the active and inactive calls. The calls were made as follows: active = hit-call score of the fitted dose curve at least 0.9, where 1 is the maximum; inactive = score below 0.9.

Assays:
[1] = ATG_CRE_CIS: Attagene CIS-FACTORIAL HepG2 Assay for human cAMP Responsive Element (CRE) binding protein 3 (AID 2282926); details: HepG2 CRE cis-reporter, Attagene multiplexed mRNA; actives raise or lower the signal
In short: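 Transfected HepG2 were treated for 24 hours, then RNA was extracted and reporter cDNA amplified with sequence-specific primers. Labelled fragments were separated by capillary electrophoresis, and the CRE signal was fitted bidirectionally with DMSO as baseline.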

[2] = molecular target: CCAAT/enhancer-binding protein beta (Homo sapiens) (UniProt P17676); experiment: ATG_C_EBP_CIS: Attagene CIS-FACTORIAL HepG2 Assay for human CCAAT/Enhancer Binding Protein (C/EBP) beta (AID 2282927); details: HepG2 Attagene cis-factorial transcription factor reporter; actives raise or lower the signal
Sequence of CCAAT/enhancer-binding protein beta (Homo sapiens) (P17676 whole entry, looked up): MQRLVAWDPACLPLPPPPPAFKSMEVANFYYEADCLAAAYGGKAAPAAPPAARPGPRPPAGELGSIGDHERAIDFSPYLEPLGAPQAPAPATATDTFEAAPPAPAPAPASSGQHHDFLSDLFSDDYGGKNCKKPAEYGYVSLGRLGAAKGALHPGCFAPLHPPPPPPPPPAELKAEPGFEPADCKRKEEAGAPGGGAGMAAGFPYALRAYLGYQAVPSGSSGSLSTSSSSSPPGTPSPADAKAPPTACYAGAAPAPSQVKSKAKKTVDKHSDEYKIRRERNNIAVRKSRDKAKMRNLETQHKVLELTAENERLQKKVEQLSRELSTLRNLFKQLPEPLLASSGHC
In short: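 Transiently transfected HepG2 (MRTU library, endogenous TF-driven promoters); 24 h dosing; total RNA → oligo(dT) RT → PCR → 6-FAM primer extension → HpaI digest → CE; fit bidirectionally vs DMSO.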

[3] = ATG_CMV_CIS: Attagene CIS-FACTORIAL HepG2 Assay for human CMV (Internal Marker) (AID 2282928); details: HepG2 CMV promoter reporter, transcription factor profiling; actives raise or lower the signal;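 also: endpoint acts as a background internal control marker rather than a target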
In short: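 Cell system: HepG2, transiently transfected multiple reporter units under cis promoters. Exposure: 24 h. Detection: RT-PCR, FAM labeling, HpaI digestion, capillary electrophoresis. Analysis: bidirectional, DMSO baseline.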

[4] = ATG_DR4_LXR_CIS: Attagene CIS-FACTORIAL HepG2 Assay for human Liver X Receptor (LXR), DR4 submotif (AID 2282929); details: HepG2 Attagene DR4 cis-reporter, mRNA transcription; actives raise or lower the signal
In short: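 HepG2 cells transiently transfected with cis-promoter-driven multiplexed reporter units (DR4 element) were dosed for 24 h. Reporter mRNA was quantified by RT-PCR, fluorescent primer extension, HpaI digestion and capillary electrophoresis; bidirectional fitting versus DMSO baseline.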

[5] = molecular target: Aryl hydrocarbon receptor (Homo sapiens) (UniProt P35869); experiment: ATG_Ahr_CIS: Attagene CIS-FACTORIAL HepG2 Assay for human Aryl Hydrocarbon Receptor (Ahr) (AID 2282930); details: HepG2 AhR cis-factorial reporter transcription; actives raise or lower the signal
Sequence of Aryl hydrocarbon receptor (Homo sapiens) (P35869 whole entry, looked up): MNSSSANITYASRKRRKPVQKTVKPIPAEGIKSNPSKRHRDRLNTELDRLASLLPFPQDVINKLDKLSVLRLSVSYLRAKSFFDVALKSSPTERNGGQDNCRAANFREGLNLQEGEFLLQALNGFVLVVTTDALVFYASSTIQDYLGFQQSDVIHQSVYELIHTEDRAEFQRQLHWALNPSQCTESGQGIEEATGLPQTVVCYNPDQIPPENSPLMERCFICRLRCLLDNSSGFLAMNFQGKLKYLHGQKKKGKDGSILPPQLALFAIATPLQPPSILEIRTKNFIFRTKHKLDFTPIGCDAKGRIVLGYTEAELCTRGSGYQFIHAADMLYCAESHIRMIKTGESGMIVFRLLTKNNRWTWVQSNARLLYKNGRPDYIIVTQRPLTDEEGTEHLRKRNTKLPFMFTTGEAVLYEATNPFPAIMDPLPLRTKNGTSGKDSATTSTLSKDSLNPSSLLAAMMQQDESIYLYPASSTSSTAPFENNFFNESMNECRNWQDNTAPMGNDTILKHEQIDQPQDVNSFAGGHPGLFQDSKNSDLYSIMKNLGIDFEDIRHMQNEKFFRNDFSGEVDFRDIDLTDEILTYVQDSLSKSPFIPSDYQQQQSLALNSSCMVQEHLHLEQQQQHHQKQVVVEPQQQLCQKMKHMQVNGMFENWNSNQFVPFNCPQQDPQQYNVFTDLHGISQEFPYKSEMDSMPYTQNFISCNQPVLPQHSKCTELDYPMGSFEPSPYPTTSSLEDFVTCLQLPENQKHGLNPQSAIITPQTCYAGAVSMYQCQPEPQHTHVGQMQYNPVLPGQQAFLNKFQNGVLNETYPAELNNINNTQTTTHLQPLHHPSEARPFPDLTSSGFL
In short: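 Read-out: reporter mRNA quantified by RT-PCR with fluorescent primer extension and capillary electrophoresis. Human HepG2 liver cells carried transfected cis-promoter reporter units and were exposed to chemical for 24 h; gain or loss fitted relative to DMSO.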

[6] = ATG_AP_2_CIS: Attagene CIS-FACTORIAL HepG2 Assay for human Activator Protein 2 (AP-2) (AID 2282932); details: HepG2 AP-2 cis-reporter, Attagene transcription factor profiling; actives raise or lower the signal
In short: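 Multiplexed mRNA reporter assay in HepG2: cis-regulated units report endogenous factor activity after 24 h treatment. Fluorescence from capillary electrophoresis of RT-PCR products gives the signal, with DMSO as baseline.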

[7] = ATG_BRE_CIS: Attagene CIS-FACTORIAL HepG2 Assay for human Bone Morphogenetic Protein (BMP) Response Element (BRE) (AID 2282933); details: HepG2 BMP response element reporter, Attagene transcription factor profiling; actives raise or lower the signal
In short: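 Transient MRTU transfection of human HepG2 liver cells; 24 h compound treatment; total RNA isolated, reverse-transcribed, PCR-amplified, 6-FAM labelled, HpaI-cut, capillary electrophoresis. DMSO = negative control/baseline, bidirectional fit.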

[8] = molecular target: Transcription factor E2F1 (Homo sapiens) (UniProt Q01094); experiment: ATG_E2F_CIS: Attagene CIS-FACTORIAL HepG2 Assay for human E2F Transcription Factor 1 (AID 2282935); details: HepG2 Attagene cis-reporter, E2F reporter RNA transcripts; actives raise or lower the signal
Sequence of Transcription factor E2F1 (Homo sapiens) (Q01094 whole entry, looked up): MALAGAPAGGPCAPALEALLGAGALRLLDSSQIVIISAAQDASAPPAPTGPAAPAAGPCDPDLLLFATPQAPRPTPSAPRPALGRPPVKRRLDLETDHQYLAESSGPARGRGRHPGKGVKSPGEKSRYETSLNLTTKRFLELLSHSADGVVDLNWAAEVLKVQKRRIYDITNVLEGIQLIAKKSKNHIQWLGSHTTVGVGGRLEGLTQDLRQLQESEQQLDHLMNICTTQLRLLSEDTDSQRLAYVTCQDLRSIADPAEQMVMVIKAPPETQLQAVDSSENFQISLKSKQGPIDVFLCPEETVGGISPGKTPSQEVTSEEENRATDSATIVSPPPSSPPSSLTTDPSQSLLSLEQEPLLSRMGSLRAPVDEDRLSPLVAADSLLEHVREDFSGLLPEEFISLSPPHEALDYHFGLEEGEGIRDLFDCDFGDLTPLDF
In short: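 Measures reporter transcript levels via RT-PCR with capillary electrophoresis detection in HepG2 cells harboring cis-regulated reporter units; 24 h post-dose; bidirectional curve fitting with DMSO as baseline.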

[9] = ATG_E_Box_CIS: Attagene CIS-FACTORIAL HepG2 Assay for human Enhancer Box (E-box) (AID 2282936); details: HepG2 E-box cis-reporter transcription, actives raise or lower the signal
In short: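 First, HepG2 cells receive multiple cis-regulated reporter constructs by transient transfection. Next, chemicals are applied for 24 h. Finally, reporter mRNA is quantified via RT-PCR and capillary electrophoresis, with DMSO as baseline.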

[10] = ATG_M_61_CIS: Attagene CIS-FACTORIAL HepG2 Assay for M61 Transcription Factor (Internal Marker) (AID 2282937); details: HepG2 Attagene CIS-FACTORIAL M61 internal marker reporter; actives raise or lower the signal
In short: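 HepG2 cells transiently transfected with cis-element-driven multiple reporter transcription units, dosed for 24 h. Reporter mRNA measured by RT-PCR, 6-FAM primer-extension labelling, HpaI digestion and capillary electrophoresis; bidirectional fit versus DMSO baseline.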

[11] = ATG_EGR_CIS: Attagene CIS-FACTORIAL HepG2 Assay for human Early Growth Response 1 (EGR1) (AID 2282938); details: HepG2 Attagene CIS-FACTORIAL EGR reporter mRNA; actives raise or lower the signal
In short: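 HepG2 cells transiently transfected with cis-promoter-driven multiplexed reporter transcription units; reporter mRNA measured 24 h after compound dosing by RT-PCR, 6-FAM primer extension, HpaI digestion and capillary electrophoresis. Bidirectional fit versus DMSO baseline.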

[12] = ATG_M_19_CIS: Attagene CIS-FACTORIAL HepG2 Assay for M19 Transcription Factor (Internal Marker) (AID 2282939); details: HepG2 Attagene CIS-FACTORIAL M19 internal marker reporter; actives raise or lower the signal
In short: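 Transfect HepG2 with MRTU reporter library → dose chemical, 24 h → isolate total RNA, reverse-transcribe with oligo(dT) → PCR, 6-FAM label, HpaI cut (2 h, 37 C) → capillary electrophoresis. Bidirectional fit vs DMSO.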

[13] = ATG_ERE_CIS: Attagene CIS-FACTORIAL HepG2 Assay for Estrogen Response Element (ERE) (AID 2282940); details: HepG2 ERE cis-reporter, Attagene RNA transcript; actives raise or lower the signal
In short: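 Transient MRTU transfection of human HepG2; cis-element promoters; 24 h dosing; total RNA → RT (oligo dT) → PCR → 6-FAM primer extension → HpaI digest → CE fluorescence. Bidirectional fit, DMSO baseline.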

[14] = ATG_Ets_CIS: Attagene CIS-FACTORIAL HepG2 Assay for human Erythroblast Transformation Specific (ETS) (AID 2282941); details: HepG2 ETS cis-reporter transcription, actives raise or lower the signal
In short: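 After transient cis-reporter transfection, HepG2 cells receive test chemical for 24 h. Reporter mRNA levels, measured by RT-PCR and capillary electrophoresis fluorescence, are analysed bidirectionally relative to the DMSO baseline.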

[15] = molecular target: Hepatocyte nuclear factor 3-beta (Homo sapiens) (UniProt Q9Y261); experiment: ATG_FoxA2_CIS: Attagene CIS-FACTORIAL HepG2 Assay for human Forkhead box A2 (FOXA2) (AID 2282942); details: HepG2 cis-reporter transcription factor activity, 24 h; actives raise or lower the signal
Sequence of Hepatocyte nuclear factor 3-beta (Homo sapiens) (Q9Y261 whole entry, looked up): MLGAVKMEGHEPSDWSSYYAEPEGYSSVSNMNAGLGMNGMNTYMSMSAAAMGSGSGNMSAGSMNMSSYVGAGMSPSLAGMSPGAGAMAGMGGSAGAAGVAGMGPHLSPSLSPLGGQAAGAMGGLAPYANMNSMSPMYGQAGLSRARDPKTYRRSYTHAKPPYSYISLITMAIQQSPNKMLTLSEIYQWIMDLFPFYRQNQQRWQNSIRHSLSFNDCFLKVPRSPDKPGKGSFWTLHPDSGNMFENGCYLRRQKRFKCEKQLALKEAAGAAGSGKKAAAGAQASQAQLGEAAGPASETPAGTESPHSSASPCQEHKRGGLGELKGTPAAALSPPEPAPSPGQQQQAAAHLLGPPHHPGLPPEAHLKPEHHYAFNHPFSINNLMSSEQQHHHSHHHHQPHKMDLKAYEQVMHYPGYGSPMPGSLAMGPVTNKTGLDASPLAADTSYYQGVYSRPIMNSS
In short: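 HepG2 cells transiently transfected with multiple cis-regulated reporter transcription units, dosed for 24 h. Reporter mRNA measured by RT-PCR, 6-FAM labelling, HpaI digestion and capillary electrophoresis; bidirectional fitting against DMSO baseline.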

[16] = ATG_FoxO_CIS: Attagene CIS-FACTORIAL HepG2 Assay for human Forkhead box O (FoxO) (AID 2282943); details: HepG2 Attagene cis-reporter, FoxO element, mRNA; actives raise or lower the signal
In short: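 Read-out: fluorescence of 6-FAM-labelled reporter cDNA fragments resolved by capillary electrophoresis. Transiently transfected HepG2 cells were dosed for 24 h; activity fitted in both directions relative to DMSO controls.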

[17] = ATG_GATA_CIS: Attagene CIS-FACTORIAL HepG2 Assay for human GATA Binding Protein (AID 2282944); details: HepG2 GATA cis-element reporter, Attagene multiplex mRNA; actives raise or lower the signal
In short: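 Transient MRTU transfection, HepG2, 24 h compound exposure. Total RNA → oligo(dT) RT → PCR → 6-FAM primer extension → HpaI cut → CE. Bidirectional fit vs DMSO.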

[18] = ATG_GLI_CIS: Attagene CIS-FACTORIAL HepG2 Assay for human Zinc Finger Protein GLI1 (AID 2282945); details: HepG2, Attagene cis-factorial reporter mRNA, GLI element; actives raise or lower the signal
In short: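 Transiently transfected HepG2 cells report endogenous transcription factor activity via cis-element-driven reporter units. After 24 h compound exposure, reporter mRNA was measured by RT-PCR with capillary electrophoresis; bidirectional fitting against DMSO baseline.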

[19] = ATG_AP_1_CIS: Attagene CIS-FACTORIAL HepG2 Assay for human Activator Protein 1 (AP-1) (AID 2282931); details: HepG2 Attagene cis-factorial AP-1 reporter mRNA; actives raise or lower the signal
In short: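 HepG2 cells transiently transfected with cis-element-driven multiplex reporter units; 24 h compound exposure. Reporter mRNA quantified by RT-PCR, FAM-labelled fragments resolved by capillary electrophoresis; bidirectional fit versus DMSO baseline.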

[20] = molecular target: Retinoic acid receptor alpha (Homo sapiens) (UniProt P10276); experiment: ATG_DR5_RAR_CIS: Attagene CIS-FACTORIAL HepG2 Assay for human Retinoic Acid Receptor Alpha (RARE), DR5 submotif (AID 2282934); details: HepG2 Attagene cis-factorial RARE DR5 reporter, mRNA; actives raise or lower the signal
Sequence of Retinoic acid receptor alpha (Homo sapiens) (P10276 whole entry, looked up): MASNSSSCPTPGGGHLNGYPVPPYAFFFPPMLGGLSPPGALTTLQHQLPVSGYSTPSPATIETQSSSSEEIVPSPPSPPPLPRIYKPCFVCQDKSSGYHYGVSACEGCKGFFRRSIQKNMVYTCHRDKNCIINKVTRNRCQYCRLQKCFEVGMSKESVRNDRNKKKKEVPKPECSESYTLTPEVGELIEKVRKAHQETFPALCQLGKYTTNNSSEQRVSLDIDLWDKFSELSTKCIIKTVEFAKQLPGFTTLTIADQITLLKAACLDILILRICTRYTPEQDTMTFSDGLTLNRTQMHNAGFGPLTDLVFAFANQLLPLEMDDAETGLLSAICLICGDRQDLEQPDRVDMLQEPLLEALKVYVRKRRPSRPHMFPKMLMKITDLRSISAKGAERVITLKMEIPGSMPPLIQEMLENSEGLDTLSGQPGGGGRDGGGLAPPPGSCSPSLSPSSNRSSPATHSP
In short: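 Read-out: DR5-driven reporter transcript measured by RT-PCR, 6-FAM primer extension, HpaI digest and capillary electrophoresis. Human HepG2 liver cells carry transiently transfected cis-element reporter constructs; dosing lasts 24 h. Gain or loss of signal fitted against DMSO baseline.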

Measured: AC50

COC(=O)Cc1cccc2ccccc12
inactive: [1] | [2] | [3] | [4] | [5] | [6] | [7] | [8] | [9] | [10] | [11] | [12] | [13] | [14] | [15] | [16] | [17] | [18]

CCCC1CCC(=O)O1 (stereo not drawn)
inactive: [1] | [2] | [3] | [4] | [6] | [7] | [8] | [9] | [10] | [11] | [12] | [14] | [15] | [16] | [17] | [18]
active: [5] 10.2 µM

Fc1c(F)c(F)c(Br)c(F)c1F
inactive: [1] | [2] | [3] | [4] | [19] | [6] | [7] | [20] | [8] | [9] | [10] | [11] | [12] | [14] | [15] | [16] | [17] | [18]

CC1(C)C(=O)N(Br)C(=O)N1Cl
inactive: [1] | [2] | [3] | [5] | [19] | [6] | [7] | [20] | [8] | [9] | [10] | [11] | [12] | [14] | [15] | [16] | [17] | [18]

O=C(Cl)c1cccc(C(=O)Cl)c1
inactive: [1] | [2] | [3] | [5] | [6] | [7] | [8] | [9] | [10] | [11] | [12] | [14] | [15] | [16] | [17] | [18]

Clc1sc(Cl)c(Cl)c1Cl
inactive: [1] | [2] | [3] | [5] | [19] | [6] | [7] | [8] | [9] | [10] | [11] | [13] | [15] | [16] | [17] | [18]
